Test [1] in a line: APR_HepG2_P-H2AX_72hr: Apredica 72-hour HepG2 Assay for H2AX Phosphorylation (AID 2282916).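 Note: phospho-histone H2A.x immunostain intensity per cell marking DNA damage.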 The following applies: imaging, actives raise or lower the signal. Summed up:
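HepG2 human liver cells were exposed for 72 hr to compounds at 0.39–200 uM (10 concentrations, duplicate per plate) in 0.5% v/v DMSO. Fixed, permeabilized cells were immunolabeled for phospho-histone H2A.x with Hoechst 33342 and imaged by HCS fluorescence; bidirectional fit versus DMSO.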

Test [2] is described as follows: APR_HepG2_MitoMembPot_72hr: Apredica 72-hour HepG2 Assay for Mitochondrial Membrane Potential (AID 2282917). To be noted: imaging, actives raise or lower the signal. Summed up: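 Membrane potential read by MitoTracker Red CMXRos (250 nM, 30 min, pre-fixation) fluorescence imaging of HepG2 after 72 hr exposure. Ten concentrations, 0.39–200 uM, duplicate wells, 0.5% DMSO; fitted in both directions against DMSO baseline.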

The nature of test [3]: APR_HepG2_MitoticArrest_72hr: Apredica 72-hour HepG2 Assay for Mitotic Arrest (AID 2282918). To be noted: high-content imaging, actives raise or lower the signal. Summed up: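 Read-out is phospho-histone H3 immunofluorescence with Hoechst nuclear segmentation, imaged at 20x. Human HepG2 liver cells received ten concentrations (0.39–200 uM, final DMSO 0.5% v/v) for 72 hr before fixation. Gain or loss of signal was fitted relative to DMSO.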

Test [4] can be described thus: APR_HepG2_MicrotubuleCSK_72hr: Apredica 72-hour HepG2 Assay for Microtubule CSK Stabilty (AID 2282919). The following applies: HepG2 microtubule cytoskeleton, high-content imaging, actives raise or lower the signal. Summed up: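 Read-out is tubulin fluorescence intensity from high-content imaging of HepG2 cells, with nuclei identified by Hoechst 33342. Treatment lasts 72 h at 0.39–200 uM, and curves are fitted bidirectionally against the DMSO negative control.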

A short description of test [5]: APR_HepG2_P-H2AX_24hr: Apredica 24-hour HepG2 Assay for H2AX Phosphorylation (AID 2282920). To be noted: high-content imaging, actives raise or lower the signal. Summed up:
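HepG2, 24 hr, cpd 0.39–200 uM (10 conc, duplicate), DMSO 0.5% v/v final. Fix 3.7% formaldehyde, Triton X-100 permeabilize, anti-phospho-H2A.x 1:200 + Hoechst 2 ug/mL. Imaged, bidirectional fit vs DMSO.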

Test [6] in a line: APR_HepG2_StressKinase_24hr: Apredica 24-hour HepG2 Assay for Stress Kinase (AID 2282922). The following applies: HepG2 stress kinase (phospho-c-Jun) imaging, actives raise or lower the signal. Summed up: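 HepG2, 24 hr dosing, 0.39–200 uM in duplicate, 0.5% DMSO; formaldehyde fix (3.7%), 0.5% Triton X-100; anti-phospho-c-Jun + Cy3 secondary, Hoechst counterstain; ArrayScan imaging; bidirectional curve fit vs DMSO baseline.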

A short description of test [7]: APR_HepG2_p53Act_72hr: Apredica 72-hour HepG2 Assay for p53 Activation (AID 2282923).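 Note: average cellular p53 protein immunofluorescence intensity in HepG2 cells.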 The following applies: high-content imaging, actives raise or lower the signal. Summed up:
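Cells were dosed for 72 hr with compounds at 0.39–200 uM in duplicate (final DMSO 0.5% v/v), then fixed in 3.7% formaldehyde, permeabilized with Triton X-100 and immunostained for p53 (Cy5) with Hoechst 33342 nuclear counterstain.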

Test [8] is described as follows: APR_HepG2_NuclearSize_72hr: Apredica 72-hour HepG2 Assay for Nuclear Size (AID 2282925). To be noted: high-content imaging, actives raise or lower the signal. Summed up:
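HepG2; cpd 0.39–200 uM, 10 conc, duplicate; 72 h; DMSO 0.5% v/v; fix 3.7% formaldehyde 30 min RT; Triton permeabilization; Hoechst 2 ug/mL; HCS imaging 20x; nuclear diameter; gain/loss fit vs DMSO.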

Test [9] is described as follows: ATG_CRE_CIS: Attagene CIS-FACTORIAL HepG2 Assay for human cAMP Responsive Element (CRE) binding protein 3 (AID 2282926). The following applies: HepG2 CRE cis-reporter, Attagene multiplexed mRNA; actives raise or lower the signal. Summed up:
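Human liver HepG2, transient MRTU transfection, 24 h compound exposure. Total RNA → oligo(dT) RT → PCR → 6-FAM primer extension → HpaI cut → CE. Activity called both directions vs DMSO.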

Test [10] addresses CCAAT/enhancer-binding protein beta (Homo sapiens) (UniProt P17676). Briefly: ATG_C_EBP_CIS: Attagene CIS-FACTORIAL HepG2 Assay for human CCAAT/Enhancer Binding Protein (C/EBP) beta (AID 2282927). To be noted: HepG2 Attagene cis-factorial transcription factor reporter; actives raise or lower the signal. Summed up: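 Changes in reporter mRNA, rather than exogenous chimeric receptor activity, reflect native C/EBP signalling in transfected HepG2 cells dosed for 24 h; transcripts are detected by RT-PCR and capillary electrophoresis.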

Test [11] is described as follows: ATG_CMV_CIS: Attagene CIS-FACTORIAL HepG2 Assay for human CMV (Internal Marker) (AID 2282928).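 Note: endpoint acts as a background internal control marker rather than a target.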 The following applies: HepG2 CMV promoter reporter, transcription factor profiling; actives raise or lower the signal. Summed up: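 HepG2 cells transiently transfected with multiple cis-regulated reporter units; 24 h compound exposure. Reporter mRNA quantified by RT-PCR, 6-FAM primer-extension labeling, HpaI digestion and capillary electrophoresis; bidirectional fitting against DMSO baseline.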

Test [12] can be described thus: ATG_DR4_LXR_CIS: Attagene CIS-FACTORIAL HepG2 Assay for human Liver X Receptor (LXR), DR4 submotif (AID 2282929). To be noted: HepG2 Attagene DR4 cis-reporter, mRNA transcription; actives raise or lower the signal. Summed up:
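Endogenous factor activity at a DR4 cis-element is read as reporter mRNA in transiently transfected HepG2 cells. Exposure lasts 24 h; transcripts are amplified, fluorescently labelled and sized by capillary electrophoresis, with DMSO as baseline.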

Test [13] has as its target Aryl hydrocarbon receptor (Homo sapiens) (UniProt P35869). Briefly: ATG_Ahr_CIS: Attagene CIS-FACTORIAL HepG2 Assay for human Aryl Hydrocarbon Receptor (Ahr) (AID 2282930). The following applies: HepG2 AhR cis-factorial reporter transcription; actives raise or lower the signal. Summed up:
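HepG2, transient MRTU (cis) transfection, 24 h exposure. RNA → cDNA → PCR → 6-FAM primer extension → HpaI 2 h 37 C → CE. Fit: bidirectional, DMSO baseline.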

Test [14] can be described thus: ATG_AP_1_CIS: Attagene CIS-FACTORIAL HepG2 Assay for human Activator Protein 1 (AP-1) (AID 2282931). The following applies: HepG2 Attagene cis-factorial AP-1 reporter mRNA; actives raise or lower the signal. Summed up:
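Fluorescence of labelled PCR fragments separated by capillary electrophoresis gives reporter mRNA levels. HepG2 with transfected cis-regulated reporter units, 24 h exposure; DMSO serves as baseline for bidirectional curve fits.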

A short description of test [15]: ATG_AP_2_CIS: Attagene CIS-FACTORIAL HepG2 Assay for human Activator Protein 2 (AP-2) (AID 2282932). To be noted: HepG2 AP-2 cis-reporter, Attagene transcription factor profiling; actives raise or lower the signal. Summed up:
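Step one: transient transfection of HepG2 with reporter transcription units. Step two: 24 h chemical exposure. Step three: RNA extraction, RT-PCR, labelled fragment analysis by capillary electrophoresis; DMSO serves as baseline.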

A short description of test [16]: APR_HepG2_MitoMass_72hr: Apredica 72-hour HepG2 Assay for Mitochondrial Mass (AID 2282924).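 Note: MitoTracker Red CMXRos stain intensity per cell imaged as mitochondrial mass.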 The following applies: high-content imaging, actives raise or lower the signal. Summed up: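 HepG2, 72 hr cmpd, 10 conc 0.39–200 uM in dup, DMSO 0.5% v/v. MitoTracker Red CMXRos 250 nM 30 min pre-fix; formaldehyde 3.7% fix 30 min RT. HCS imaging, gain/loss fit vs DMSO.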

For test [17], the target named is Retinoic acid receptor alpha (Homo sapiens) (UniProt P10276). Briefly: ATG_DR5_RAR_CIS: Attagene CIS-FACTORIAL HepG2 Assay for human Retinoic Acid Receptor Alpha (RARE), DR5 submotif (AID 2282934).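 For AC50: reporter responds to endogenous RAR alpha beta and gamma in HepG2 not RARA alone.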 To be noted: HepG2 Attagene cis-factorial RARE DR5 reporter, mRNA; actives raise or lower the signal. Summed up: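 HepG2, transient cis-reporter transfection, 24 h exposure. mRNA readout: RT-PCR, FAM label, HpaI cut, capillary electrophoresis. DMSO baseline, gain/loss fitting.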

The nature of test [18]: APR_HepG2_StressKinase_72hr: Apredica 72-hour HepG2 Assay for Stress Kinase (AID 2282921). To be noted: HepG2 stress kinase (phospho-c-Jun) imaging, actives raise or lower the signal. Summed up:
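Cells were exposed for 72 h to ten concentrations (0.39–200 uM, duplicate) at 0.5% v/v DMSO final, then fixed with 3.7% formaldehyde, permeabilized and immunostained for phospho-c-Jun (Cy3 secondary) with Hoechst nuclear counterstain.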

A short description of test [19]: ATG_BRE_CIS: Attagene CIS-FACTORIAL HepG2 Assay for human Bone Morphogenetic Protein (BMP) Response Element (BRE) (AID 2282933). To be noted: HepG2 BMP response element reporter, Attagene transcription factor profiling; actives raise or lower the signal. Summed up:
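Read-out: reporter mRNA induction quantified by RT-PCR and capillary electrophoresis after 24 h chemical exposure of transfected HepG2 cells. Endogenous factor activity on the BMP response element; gain or loss fitted against DMSO baseline.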

One may read the AC50 as the concentration at which the activity in the assay is half-maximal.

Values joined by “and” are separate entries in the source; they are usually repeats but may differ in a detail not shown here. Identical values can stand only once. More than one record can exist for a structure, and the calls need not agree. Active and inactive are the calls of the source. Rule for the calls: active = hit-call score of the fitted dose curve at least 0.9, where 1 is the maximum; inactive = score below 0.9.

Sequence of CCAAT/enhancer-binding protein beta (Homo sapiens) (P17676 whole entry, looked up): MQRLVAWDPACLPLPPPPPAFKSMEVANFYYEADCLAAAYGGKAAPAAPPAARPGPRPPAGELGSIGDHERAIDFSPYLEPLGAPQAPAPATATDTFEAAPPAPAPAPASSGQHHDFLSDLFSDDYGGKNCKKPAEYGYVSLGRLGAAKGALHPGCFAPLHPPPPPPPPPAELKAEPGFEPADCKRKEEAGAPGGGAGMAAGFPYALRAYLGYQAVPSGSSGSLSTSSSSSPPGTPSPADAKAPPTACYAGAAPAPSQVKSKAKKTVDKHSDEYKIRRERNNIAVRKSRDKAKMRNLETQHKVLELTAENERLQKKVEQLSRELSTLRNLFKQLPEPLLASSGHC
Sequence of Aryl hydrocarbon receptor (Homo sapiens) (P35869 whole entry, looked up): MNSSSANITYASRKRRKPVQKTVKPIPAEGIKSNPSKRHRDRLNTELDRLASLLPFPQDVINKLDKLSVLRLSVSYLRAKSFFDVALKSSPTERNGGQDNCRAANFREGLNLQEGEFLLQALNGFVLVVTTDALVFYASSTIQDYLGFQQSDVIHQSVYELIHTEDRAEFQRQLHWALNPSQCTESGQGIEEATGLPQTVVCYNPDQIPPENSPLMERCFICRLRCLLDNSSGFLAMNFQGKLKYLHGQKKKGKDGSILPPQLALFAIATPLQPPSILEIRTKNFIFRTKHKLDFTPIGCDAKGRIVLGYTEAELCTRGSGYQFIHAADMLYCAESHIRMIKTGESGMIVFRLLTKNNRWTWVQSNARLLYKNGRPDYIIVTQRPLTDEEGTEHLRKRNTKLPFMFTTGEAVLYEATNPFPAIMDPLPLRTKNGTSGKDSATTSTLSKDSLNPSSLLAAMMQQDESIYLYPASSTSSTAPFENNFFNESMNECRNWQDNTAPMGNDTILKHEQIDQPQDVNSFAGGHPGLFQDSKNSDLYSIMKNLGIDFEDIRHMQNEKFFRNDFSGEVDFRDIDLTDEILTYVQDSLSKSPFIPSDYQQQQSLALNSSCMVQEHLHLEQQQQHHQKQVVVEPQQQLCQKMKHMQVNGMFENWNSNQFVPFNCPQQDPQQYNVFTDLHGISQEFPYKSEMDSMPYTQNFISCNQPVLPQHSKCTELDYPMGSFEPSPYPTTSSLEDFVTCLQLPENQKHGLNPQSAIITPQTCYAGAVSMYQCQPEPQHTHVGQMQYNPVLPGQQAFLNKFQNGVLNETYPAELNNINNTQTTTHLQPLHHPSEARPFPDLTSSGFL
Sequence of Retinoic acid receptor alpha (Homo sapiens) (P10276 whole entry, looked up): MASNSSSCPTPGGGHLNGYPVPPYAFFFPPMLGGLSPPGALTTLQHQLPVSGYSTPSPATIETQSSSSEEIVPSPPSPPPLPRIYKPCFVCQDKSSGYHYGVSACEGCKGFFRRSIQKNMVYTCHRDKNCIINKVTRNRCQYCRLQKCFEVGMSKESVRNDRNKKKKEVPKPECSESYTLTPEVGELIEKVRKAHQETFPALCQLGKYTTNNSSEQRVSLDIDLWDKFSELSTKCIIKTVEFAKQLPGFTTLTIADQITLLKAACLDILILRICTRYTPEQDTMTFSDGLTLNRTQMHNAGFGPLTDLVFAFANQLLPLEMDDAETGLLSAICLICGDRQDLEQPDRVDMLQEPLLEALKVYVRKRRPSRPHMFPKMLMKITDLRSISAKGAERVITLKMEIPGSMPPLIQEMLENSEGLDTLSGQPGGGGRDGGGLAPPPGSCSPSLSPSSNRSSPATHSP

For the compound `O=C(O)c1nc(Cl)ccc1Cl`, the outcome in [1], in [2], in test [3], in [4], in [5] and in test [6] was inactive. Also, the call in test [7], in test [8], in [9], in [10], in test [11] and in [12] was inactive. For the same compound, the compound was classed as inactive in test [13], in test [14] and in test [15]. Also, in test [13], the AC50 was 50 µM (active).
For `CC(C)(C)c1ccc(CSc2cnn(C(C)(C)C)c(=O)c2Cl)cc1`, the compound was classed as inactive in [1], in [2], in test [5], in [6], in test [7] and in test [16]. Further, the outcome in test [8], in test [11], in test [13] and in [15] was inactive. The AC50 was 7.56 µM (active) in test [4]; 188 nM (active) in test [9]; 12.9 nM (active) in test [10]; 50 µM (active) in test [12]; 99.7 nM (active) in test [14]; 583 nM (active) in test [17].
In the case of `COc1cnc(OC)n2nc(NS(=O)(=O)c3c(OCC(F)F)cccc3C(F)(F)F)nc12`, the call in test [1], in test [2], in test [4], in test [5], in test [6] and in test [7] was inactive. Also, the compound was called inactive in [8], in [9], in [10], in test [11], in [12] and in test [13]. Moreover, the compound was classed as inactive in test [14] and in test [15].
Consider `CC(C)Oc1cc(-n2nc(C(C)(C)C)oc2=O)c(Cl)cc1Cl`, for which the AC50 is 82.2 µM (active) in test [1]; 52.6 µM (active) in test [4]; 6.05 µM (active) in test [11]; 21800 nM (active) in [14]; 50 µM (active) in [19]; 860 nM (active) in test [17]. The compound was classed as inactive in [2], in test [5], in test [18], in [6], in test [7] and in test [8]. Moreover, the outcome in [9], in test [10], in [12], in [13] and in [15] was inactive.
`COP(=S)(OC)Oc1nc(Cl)c(Cl)cc1Cl`: the compound was called inactive in test [1], in [2], in test [4], in test [5], in [6] and in [7]. The outcome in [8], in test [9], in test [10], in test [11], in test [13] and in test [14] was inactive. In addition, the compound was classed as inactive in test [15] and in test [17]. The AC50 in test [12] was 85.1 µM (active).
Take `COc1nc(C)nc(NC(=O)NS(=O)(=O)c2ccccc2CCC(F)(F)F)n1`: the compound was called inactive in test [1], in test [2], in [4], in test [5], in [6] and in [7]. The outcome in [8], in test [9], in [10], in test [11], in [12] and in [13] was inactive. Moreover, the outcome in [14], in test [15], in test [19] and in [17] was inactive.
Turning to `COc1ccc(C(c2ccc(OC)cc2)C(Cl)(Cl)Cl)cc1`, the AC50 is 98.2 µM (active) in test [1]; 71 µM (active) in test [4]; 76.4 µM (active) in test [7]; 15.2 µM (active) in test [13]; 39.8 µM (active) and 59.5 µM (active) and 34.4 µM (active) in test [14]; 19700 nM (active) in test [17]. Further, the call in test [2], in test [5], in test [18], in test [6], in test [8] and in test [9] was inactive. For the same compound, the result in test [10], in test [11], in [12], in [13], in [14] and in [15] was inactive. Besides, the outcome in test [17] was inactive.

These data come from PubChem BioAssay (EPA / NIEHS).
